Molecules are shown by their SMILES. Inconclusive results are not listed. Activity calls are given as the source filed them. The call rests on the fitted dose curve; in most records, active means well fitted inhibition curve with a large enough effect; inconclusive means small, poorly fitted or top-dose-only effect; inactive means flat fitted curve, though single readings scatter.
On the % scale 0 is the no-effect control and ±100 the full control effect; potency means the concentration at half of the fitted maximal effect.

The test concerns KB-3-1. Description: Cytotoxic Profiling of Annotated Libraries Using Quantitative High-Throughput Screening (AID 1296008). Further: nearly all actives have a fitted effect of over 60% in size. The conditions noted are these: Five cell lines viability, CellTiter-Glo ATP luminescence, 48-72 h; max response: hits give low values. In outline: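 Cytotoxicity was measured as CellTiter-Glo ATP luminescence, read after 10 min at room temperature. Compound treatment of the cells lasted 48 or 72 hr at 37 degrees Celsius in a qHTS format.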
(In general: Cellular ATP, detected with luciferase, serves as a proxy for viable cell number.)
`O=C(C[C@@H]1NCCC[C@H]1O)Cn1cnc2cc(Br)c(Cl)cc2c1=O`: the max response was -0.356% (inactive). Take `CCN1C[C@]2(COC)[C@H](O)C[C@H](OC)[C@@]34[C@@H]5C[C@@]6(O)[C@H](OC(=O)c7ccccc7)[C@@H]5[C@@](OC(C)=O)([C@@H]([C@H](OC)[C@H]23)[C@@H]14)[C@@H](O)[C@@H]6OC`: the max response was 2.56% (inactive). `CNc1ccc(C(=O)CC(O)CCC(C)C2OC(=O)CC(O)CC(=O)CC(O)CC(O)CC(O)CC(O)CC3(O)CC(O)C(C(=O)OC)C(CC(O[C@@H]4O[C@H](C)[C@@H](O)[C@H](N)[C@@H]4O)/C=C/C=C/C=C/C=C/C=C/C=C/C=C/C2C)O3)cc1` (some centres undefined): the max response is -0.469% (inactive). `Cc1cccc(C(C)c2cnc[nH]2)c1C` (centres undefined): the max response is 8.09% (inactive).

As for `C[C@H]1CC[C@]2(NC1)O[C@H]1C[C@H]3[C@@H]4CC[C@H]5C[C@@H](O)CC[C@]5(C)[C@H]4CC[C@]3(C)[C@H]1[C@@H]2C`, the max response is -2.2% (inactive). Turning to `C[C@]12CC[C@H](O)C[C@H]1CC[C@@H]1[C@@H]2CC[C@]2(C)[C@@H](c3ccc(=O)oc3)C[C@H]3O[C@]132`, the Potency was 1.84 µM (active). Consider `Oc1ccc2c3c1O[C@H]1[C@@H](O)CC[C@@]4(O)[C@@H](C2)N(CC2CCC2)CC[C@]314`, for which the max response was 4.11% (inactive). On the same count and under the same terms, then `[S]=[Sb](=[S])[S][Sb](=[S])=[S]`, with 2.26% (inactive); and `NCC[C@H](O)C(=O)N[C@@H]1C[C@H](N)[C@@H](O[C@H]2O[C@H](CN)[C@@H](O)[C@H](O)[C@H]2N)[C@H](O[C@@H]2O[C@H](CO)[C@@H](O)[C@H]2O)[C@H]1O`, with 11% (inactive).
